HSF1 inh: HSF1 inhibition; activity change, negative = inhibition, % at 7.5 µM (by protocol); 300,000 compounds, 0.77% hits; NIH3T3-HGL HSE-luciferase, MG132-induced, luminescence 8 h; hits give low values; AID 2098;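 active = more than half of replicate wells show activity change below -50%, luminescence cut by over half; inconclusive = some wells, but at most half, below -50%; inactive = no replicate well below -50%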;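 also: luciferase reports HSF-1 transcriptional activity via heat shock element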
TROY NFkB inh: blocks TROY-dependent signaling in reporter cells. 360,000 compounds, 0.98% hits. inhibition, % at 10 µM. Q293 LMP1-TROYcd NF-kB luciferase reporter, 4 h. AID 1347056;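 active = compounds whose plate-normalised and pattern-corrected inhibition of the luciferase reporter signal at the single screening dose is 50% or more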
HSF-1 act: increases HSF-1 driven luciferase reporter signal | NIH3T3-HGL HSF-1 luciferase reporter, MG132, 8 h; 100% = twice DMSO control signal | activation, % at 9 µM | 300,000 compounds, 1.7% hits;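 active = mean replicate activation of at least 50% with a set share of replicates each reaching 50%; inconclusive = only one of those two conditions met; inactive = mean below 50% and too few replicates reaching it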
LMP1 NFkB inh: inhibitors of Epstein-Barr LMP1-induced NF-kappaB reporter | 350,000 compounds, 0.69% hits | AID 504558 | LMP1-induced NF-kappaB luciferase reporter cells, luminescence | inhibition, % at 12.5 µM; in the data active = inhibition above about 41%; inconclusive = no clear call, values can overlap the other calls
LGR2 antag: Drosophila LGR2 receptor signaling inhibition | AID 720647 | HEK293 LGR2, CRE-luciferase, bursicon-stimulated, 4 h | inhibition, % at 9.99 µM | 380,000 compounds, 0.35% hits;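 active = drop in luminescence signal, shown as inhibition above about 50% in the replicate tests, limit read from the data, passing the limit was not always enough; inconclusive = probably only some replicates passing the limit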;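 also: agonist challenge used bursicon conditioned medium at about half maximal strength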
TWEAK Fn14 block: blocks TWEAK-Fn14 interaction in a reporter cell assay; 360,000 compounds, 2% hits; inhibition, % at 10 µM; TWEAK-stimulated Fn14 reporter cells, luciferase luminescence, 8 h; in the data active = inhibition above about 50%
Numbers stand for hits; – = inactive; ? = inconclusive; · = not tested or not shown; ! = not confirmed by another sample. This is a sample that favours compounds with a hit; in the whole collection about 3.6% have one here.

SMILES	HSF1 inh	TROY NFkB inh	HSF-1 act	LMP1 NFkB inh	LGR2 antag	TWEAK Fn14 block
C[C@@H]1CN([C@H](C)CO)C(=O)c2cc(NC(=O)Nc3ccccc3)ccc2O[C@@H](C)CCCCO[C@@H]1CN(C)Cc1ccc(C(F)(F)F)cc1	·	·	·	·	–	·
CN(C)/C=N/C(=S)Nc1ccccc1F	–	·	–	–	·	74
COc1cccc(C(=O)Nc2nnc(SCC(=O)NC3CC3)s2)c1	–	–	–	–	–	–
COc1ccc(OCC(=O)NNC(=O)C2CCN(c3ncnc4sc(C)c(C)c34)CC2)cc1	·	–	·	–	–	–
C[C@@H]1CCCCO[C@H](CN(C)S(=O)(=O)c2ccc(Cl)cc2)[C@@H](C)CN([C@@H](C)CO)C(=O)c2cc(NC(=O)Nc3ccccc3)ccc2O1	·	·	·	·	–	·
Cc1cc(C)c(S(=O)(=O)c2ccc(Cl)cc2)c(Cl)n1	–	–	–	–	–	–
CCOC(=O)c1c(C)[nH]c(C(=O)COC(=O)CNC(=O)C2CCCCC2)c1C	–	69	–	–	–	–
O=C1C(=C(I)I)c2ccccc2-c2ccccc21	·	64	·	–	103	104
CCOc1ccc2[nH]c(=O)c(CN(Cc3ccc(F)cc3)C(=O)c3ccco3)cc2c1	–	–	74.6	–	·	–
Cc1ccccc1CN(C)C1CCN(C)CC1	–	–	–	–	–	110
C[C@@H]1CN([C@@H](C)CO)C(=O)c2cc(NS(=O)(=O)c3cn(C)cn3)ccc2O[C@@H](C)CCCCO[C@@H]1CN(C)S(=O)(=O)c1ccc(Cl)cc1	·	·	·	·	–	·
COC(=O)c1ccc(CSc2ncnc3c2oc2ccccc23)o1	–	–	113	–	·	–
N=c1oc2ccccc2cc1C(=O)Nc1ccccc1	–	–	–	–	–	78
COc1ccc(-c2cnc3c(c2)C(=O)N([C@H](C)CO)C[C@H](C)[C@@H](CN(C)C)O3)cc1	·	·	·	·	–	·
O=C(CSc1nnc(SCc2ccccc2)s1)N/N=C/c1ccc(C(=O)O)cc1	–	–	–	–	–	–
COc1ccc(NC(=O)c2sccc2C)c([N+](=O)[O-])c1	–	–	74.2	–	·	–
COc1cc(NC(=S)Nc2ccc3c(c2)OCCO3)cc(OC)c1OC	–	57	–	–	–	–
COC(=O)C1=COC(C)C2CN3CCc4c([nH]c5ccccc45)C3CC12 (stereo unspecified)	–	–	–	–	·	–
CCC(=O)N1CC2(CN(C(=O)CN3CCOCC3)C2)c2c([nH]c3cc(OC)ccc23)[C@@H]1CO	·	·	·	·	–	·
Cn1c(Sc2ccc(Cl)cc2)c(C=O)c2ccccc21	–	55	–	–	·	80
Cc1cc(C(=O)Cn2ncc(Cl)c(Cl)c2=O)c(C)n1CC(F)(F)F	–	64	–	–	·	95
COc1ccc(C=NNC(=O)c2cc(C)oc2C)cc1O	·	–	·	–	–	–
COc1ccc(OC)c2c1C(=O)c1ccccc1C2=O	–	·	–	·	·	·
CCCc1cc(=O)[nH]c(SCC(=O)Nc2ccc(Br)cc2Br)n1	–	68	–	–	–	–
O=C(CCn1c(=O)oc2ccccc21)Nc1ccccc1	–	–	100.8	–	·	–
SMILES	HSF1 inh	TROY NFkB inh	HSF-1 act	LMP1 NFkB inh	LGR2 antag	TWEAK Fn14 block
COc1ccc(Cn2c(SC)nc3ccccc32)cc1[N+](=O)[O-]	-61	–	–	–	·	–
COc1ccc(C(=O)N/C(=C\c2ccc3c(c2)OCO3)C(=O)N2CCOCC2)cc1	–	–	–	49	–	–
Fc1ccc(-c2cnn3c(-c4cccs4)ccnc23)cc1	–	–	–	–	–	–
O=C(Nc1ccc(C(F)(F)F)cc1)N[C@@H]1C=C[C@H](CC(=O)N2CCCCC2)O[C@H]1CO	·	·	·	·	–	·
CCCC(=O)N1CCC2(CC1)CN(S(C)(=O)=O)[C@@H](CO)c1c2c2ccc(OC)cc2n1C	·	·	·	·	–	·
Cc1ccccc1CS(=O)(=O)c1ccc(C(=O)N2CCC(C)CC2)cc1[N+](=O)[O-]	–	–	–	–	–	56.5
CC(Nc1c([N+](=O)[O-])c(=O)oc2ccccc12)C(Cl)c1ccccc1 (stereo unspecified)	–	–	–	–	–	50
C[C@H](CO)N1C[C@H](C)[C@H](CN(C)S(=O)(=O)c2cccs2)Oc2ccc(NC(=O)Cc3cn(C)c4ccccc34)cc2C1=O	·	·	·	·	–	·
Cc1ccc(-c2nnn(CC(=O)N3CCCc4ccccc43)n2)cc1	–	–	57	–	·	–
COc1ccc(C(=O)CSC(=S)N2CCCCC2)cc1	·	–	·	·	·	60
CCC(=O)Nc1ccc2c(c1)C(=O)N(C)C[C@H](OC)[C@@H](C)CN(CCc1ccccc1)[C@@H](C)CO2	·	·	·	·	–	·
COC(=O)/C=C/c1ccc2c(c1)OCO2	–	–	–	–	–	–
COc1ccccc1C(=O)NC(=S)Nc1ccccc1N1CCCC1	-58	78	–	–	–	76
COCC(=O)Nc1ccc2c(c1)OC[C@@H](C)N(C(=O)c1ccncc1)C[C@@H](C)[C@H](OC)CN(C)C2=O	·	·	·	·	–	·
COc1cccc(-c2ccc([C@H]3[C@H](CO)N4C(=O)CN(C(=O)C5CCC5)C[C@@H]34)cc2)c1	·	·	·	·	–	·
Cc1cccc(NC(=O)COc2cccc3c2CCN(C)C3=O)c1C	–	–	–	–	–	–
COc1ccc2[nH]c(=O)c(CN(Cc3ccccc3)C(=S)NCC3CCCO3)cc2c1 (stereo unspecified)	–	–	–	–	·	–
CC=Cc1ccc2n(c1=O)C[C@@H]1[C@@H](CO)[C@H](C(=O)NCCc3cn(C)cn3)[C@H]2N1C(=O)C1CCCC1 (mixture of isomers)	·	·	·	·	–	·
CCc1nc(N)nc(N)c1-c1ccc(N(C)Cc2ccccc2)c([N+](=O)[O-])c1	·	–	·	–	–	67.6
C[C@H](NC(=O)c1nc[nH]c1C(=O)NCc1ccc(CNC(=O)OC(C)(C)C)cc1)C(=O)OCc1ccccc1	·	57	·	–	–	–
OCCN(Cc1ccccc1)Cc1cccc(Cl)c1Cl	-80	–	–	–	·	–
O=C(C[C@H]1C=C[C@@H](NC(=O)Nc2ccccc2F)[C@@H](CO)O1)NCc1ccccc1	·	·	·	·	–	·
CN(CCNC(=O)C1CCN(S(=O)(=O)N2CCOCC2)CC1)CCc1ccccc1	–	–	–	41	–	–
CO[C@H]1CN(C)C(=O)c2ccc(NS(=O)(=O)c3ccc(Cl)cc3)cc2OC[C@@H](C)N(C(=O)NC(C)C)C[C@H]1C	·	·	·	·	–	·
O=C(c1cccc([N+](=O)[O-])c1)N1CCc2ccccc21	-68	–	–	–	·	–
Cc1ccccc1S(=O)(=O)N[C@H]1CC[C@@H](CCNS(=O)(=O)c2cccc(F)c2)O[C@H]1CO	·	·	·	·	–	·

High-throughput results as filed in PubChem.
